Screens as filed in PubChem.
Autofluor 339: intrinsic fluorescence of library compounds, ex339/em460 – biochemical, MLSMR library, data from DPM-DC assay, artefact control, profiling panel; compound autofluorescence, ex339/em460 nm, NADH buffer; active compounds read high; 1 = no-compound wells, NADH background; fluorescence fold increase at 10 µM; actives 5.5% (n = 65,000);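 active = at 10 µM, mean starting fluorescence two-fold or more over control wells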;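 also: signal is the first read of a kinetic run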
NADH coupling: inhibitors of enzymes used to reach an NAD/NADH endpoint; coupled PK/LDH NADH assays, four targets; IC50, µM (highest dose often 10 µM), inactives show at the highest dose inhibition; actives 0.02% (n = 65,000); AID 774;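 active = single-dose screening hits from any of four coupled enzyme assays that gave an IC50 when retested across doses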;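 also: the DPM-DC format reads NADH fluorescence rather than 340 nm absorbance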
DPM-DC inhibit: blocks S. pneumoniae diphosphomevalonate decarboxylase; calls only at 10 µM; purified DPM-DC, PK/LDH coupled NADH fluorescence; actives 0.49% (n = 65,000);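 active = the 320 compounds with the highest percent inhibition in the single-dose primary screen, excluding strongly autofluorescent ones, cut at about 32% in these data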;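 also: kinetic rate of NADH fluorescence loss reporting ADP formed by the decarboxylase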
A340 absorber: absorbance at 340 nm. compound absorbance at 340 nm, fold over control. fold change at 10 µM. 65,000 tested, under 10 active. AID 708;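 active = at 10 µM dose, initial 340 nm absorbance at least 2 fold that of control wells; inactive = change under 2 fold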;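 also: initial absorbance extrapolated from kinetic A340 decline of NADH oxidation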
Spn MK inh: blocks S. pneumoniae mevalonate kinase; purified MK, PK/LDH-coupled NADH absorbance 340 nm; inhibition, % at 10 µM; actives 0.48% (n = 65,000); AID 555;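 active = ranked among the strongest by inhibition in the single 10 µM screen, a fixed top-ranked set picked for dose follow-up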
PMK inhibit: blocks S. pneumoniae phosphomevalonate kinase; purified PMK, PK/LDH-coupled NADH absorbance 340 nm; actives 0.49% (n = 65,000); inhibition, % at 10 µM;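 active = top-ranked compounds by inhibition in the single 10 µM screen, taking a fixed number of the strongest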;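 also: 0% = full reaction with DMSO carrier and 100% = background rate without enzyme reaction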
* hit, by the source's call; i = inactive; nt = no result shown; + = active, no number. In the library only some 6.5% were active in any assay of this set; here they are far more common.

SMILES	Autofluor 339	NADH coupling	DPM-DC inhibit	A340 absorber	Spn MK inh	PMK inhibit
CCOc1ccc(-n2c(=S)sc3c(=O)[nH]c(SCC(=O)NCc4ccco4)nc32)cc1	1	4%	i	1.1	0	12
Cc1cc(NC(=O)c2ccc3c(c2)C(=O)N(C2CCCCC2)C3=O)no1	1.1	4%	i	1	1	0
COC(=O)c1cc(NCc2ccccc2F)ccc1N1CCOCC1	1.8	13%	i	0.99	12	17
CSc1nnc(-c2ccc(O)cc2)n1C	1	5%	i	1	0	16
Cc1cc(N)n2nc(-c3ccccc3)cc2n1	1.6	5%	i	1	3	9
CCOC(=O)N1CCN(c2cc(C)nc3nc(C)nn23)CC1	2.1*	5%	nt	1	5	4
COc1ccc2c(c1)c(C(=O)OCCN(C)C)c(C)n2C	1.1	6%	i	1	9	10
COc1ccc(OC)c(C2CC(=O)N3CN(c4ccccc4F)CSC3=C2C#N)c1 (stereo not drawn)	1.1	4%	i	1.1	6	0
O=C(c1ccco1)N1CCN(C(=O)c2cc(-c3ccncc3)nc3ccc(Br)cc23)CC1	1.1	4%	i	1.1	4	5
Cc1c(Cl)cccc1NC(=O)CCN1CCCC(C)C1 (stereo not drawn)	1.1	0%	i	1.1	0	0
CCCCn1c(=NC(=O)c2ccco2)c(C(=O)OCC)cc2c(=O)n3ccccc3nc21	2.2*	6%	nt	1	12	0
Cc1ccc(NC2c3ncccc3C(=O)N2c2ccccc2C)cc1C (stereo not drawn)	1.2	35%	i	1.1	83*	23
CCCCS(=O)(=O)C(=C1Nc2ccccc2N1)S(=O)(=O)CCCC	1.2	15%	i	1.1	13	26*
COc1ccc(N2CCN(CC(=O)Nc3cc4c(cc3C(C)=O)OCO4)CC2)cc1	1.2	7%	i	1.1	10	2
COC(=O)Nc1nnc(-c2ccccc2Cl)s1	2.9*	7%	i	1	5	7
C=CCc1cccc(/C=N/n2cnnc2)c1O	1	6%	i	1.1	8	9
O=C(c1ccco1)N1CCN(Cc2cccc(F)c2)CC1	1.1	5%	i	1	8	7
COc1ccc(-c2cn3cc(C)ccc3n2)cc1OC	2.5*	2%	nt	1	0	0
CCC1Oc2ccccc2N(CC(=O)NCCN2CCc3ccccc3C2)C1=O (stereo not drawn)	1.1	7%	i	1	0	20
CN(C)C(=O)CN(c1ccc(F)c(Cl)c1)S(C)(=O)=O	1.1	3%	i	1	10	8
COc1ccc(C)cc1Nc1cc(C)nc2ncnn12	1.1	6%	i	1.1	6	12
COc1cccc(/C=N/n2c(C)nc3ccccc32)c1OC	1.1	3%	i	1	6	4
CCOc1ccccc1CNc1ccc(N2CCOCC2)c(C(=O)O)c1	2.2*	5%	i	1	3	0
CCOc1ccc2cc(C#N)c(SCC(=O)N3CCCC3)nc2c1	2.1*	8%	i	1	13	9
O=c1cc(C(F)(F)F)c2sc(N3CCCCC3)nc2[nH]1	2.1*	9%	nt	1.1	0	17
SMILES	Autofluor 339	NADH coupling	DPM-DC inhibit	A340 absorber	Spn MK inh	PMK inhibit
COc1nc(-c2ccccc2)ccc1-c1noc(-c2ccccc2F)n1	3.9*	6%	nt	1.1	4	8
Cc1cccn2c(=O)c3cc(C(=O)N4c5ccccc5CC4C)n(C)c3nc12 (stereo not drawn)	1.9	7%	i	1	4	13
CN(C)c1ccc(CNCCC2(O)CCOC(C)(C)C2)cc1 (stereo not drawn)	1.1	11%	i	1	41*	61*
Cc1ccnc(NC(=O)COc2ccc3oc4c(c3c2)CCCC4)c1	1.1	1%	i	1	2	2
O=C(NCc1ccccc1)NC1CC2CCC(C1)N2Cc1ccco1 (stereo not drawn)	0.96	4%	i	1.1	2	10
COC(=O)c1cc(OC)c(OC)cc1-n1cnc2cc(OC)c(OC)cc2c1=O	1.1	2%	i	1	3	nt
CCOc1ccccc1N(CC(=O)OC)S(C)(=O)=O	1.1	5%	i	1	7	7
Cc1ccc2cc3cc(C(=O)NCCN4CCOCC4)oc3nc2c1	3.2*	14%	nt	1.1	0	5
CC(=O)c1c(C)nc2nonc2c1N	2*	5%	i	0.99	0	16
COc1ccc(N2C(=O)CCC(C(=O)N3CCOCC3)C2c2ccc(F)cc2)cc1 (stereo not drawn)	1.1	2%	i	1	6	0
Cc1csc(NC(=O)c2cc3c(s2)-c2ccccc2OC3)n1	2.5*	1%	nt	1	7	0
OCCN(Cc1ccccc1)CC1CCCCC1	1.1	14%	i	1.1	43*	0
CCOC(=O)c1c(C)cccc1OCC(N)=O	1.1	2%	i	1	5	2
Cc1cccc(Nc2nc(NC(C)C)nc(Oc3ccc(=O)n(C)n3)n2)c1	1.1	8%	i	0.98	11	12
Fc1cccc(-c2cc3nc4c(c(N5CCN(c6cnccn6)CC5)n3n2)CCCC4)c1	2.4*	5%	nt	0.99	10	12
Cc1c(Cl)ccc2c1NC(=O)C21NC(CCC(N)=O)[C@H]2C(=O)N(c3ccc(Cl)cc3)C(=O)[C@H]21 (stereo partly drawn)	1.1	6%	i	0.99	8	11
COC(=O)c1ccc(C)c(NS(=O)(=O)c2ccc(OC)cc2)c1	1.1	6%	i	1	3	16
COCCn1nnnc1C(c1cc2cc(C)ccc2[nH]c1=O)N1CCCCCC1 (stereo not drawn)	1.4	9%	i	1.1	9	13
CCOC(=O)c1c(Nc2nc(C)c(C(=O)NC)s2)sc(C)c1C	1.1	30%	+	1.1	33	16
CCc1nc(N)c(C#N)c(-c2ccccc2OC)c1C	2.3*	10%	i	1.1	5	15
N#CN=C1SCCS1	1.1	6%	i	1	9	5
CCCCNC(=O)CCC(=O)Nc1ccc2nc(N3CCOCC3)cc(C)c2c1	4.7*	8%	nt	1	7	8
Cc1ccc2[nH]c(=O)c3cc(C(=O)N4CCN(C(=O)c5ccco5)CC4)sc3c2c1	2*	11%	nt	1.1	13	8
COc1ccccc1-c1cc(C(F)(F)F)nc(N2CCOCC2)n1	1.4	3%	i	1.1	9	0
Cc1nnsc1-c1nc2ccccc2[nH]1	4.9*	9%	nt	1.1	0	17
O=c1c(-c2ccc(Br)cc2)coc2c(CN3CCOCC3)c(O)ccc12	3*	4%	nt	1.1	1	7
Cc1cc(NC(=O)CSc2nnnn2C2CCCC2)no1	2.8*	17%	i	1.1	9	14
COc1cc2cc(C(c3nnnn3C3CCCC3)N3CCCCC3)c(=O)[nH]c2cc1OC (stereo not drawn)	3.5*	6%	nt	1.1	6	5
